Holding throughout (assay type): functional
Experiment [1] addresses Solute carrier family 2, facilitated glucose transporter member 1 (Homo sapiens) (UniProt P11166). Description: ST_JUDE_LEISH: Cytotoxicity at 2uM final concentration against transgenic Leishmania Mexicana promastigotes LmGLUT1 that are glucose transport deficient and complemented with the human glucose transporter GLUT1. Activity is measured by DNA content using SYBR green in vitro.

The target in experiment [2] is Hexose transporter 1 (Plasmodium falciparum) (UniProt O97467). Description: ST_JUDE_LEISH: Cytotoxicity at 2uM final concentration against transgenic Leishmania Mexicana promastigotes LmPfHT that are glucose transport deficient and complemented with the Plasmodium falciparum hexose transporter. Activity is measured by DNA content using SYBR green in vitro.
Experiment [3] concerns the target Glucose transporter (Leishmania mexicana) (UniProt O61059). Put plainly: ST_JUDE_LEISH: Cytotoxicity at 2uM final concentration against transgenic Leishmania Mexicana promastigotes LmGT2 that are glucose transport deficient and complemented with the L. Mexicana glucose transporter 2. Activity is measured by DNA content using SYBR green in vitro.

As a reminder, the inhibition is the change of the read-out against control, counted positive when it falls.

Values joined by “and” are separate entries in the source; they are usually repeats but may differ in a detail not shown here. Equal values may be shown once.

Chain of Solute carrier family 2, facilitated glucose transporter member 1 (Homo sapiens) (P11166 whole entry): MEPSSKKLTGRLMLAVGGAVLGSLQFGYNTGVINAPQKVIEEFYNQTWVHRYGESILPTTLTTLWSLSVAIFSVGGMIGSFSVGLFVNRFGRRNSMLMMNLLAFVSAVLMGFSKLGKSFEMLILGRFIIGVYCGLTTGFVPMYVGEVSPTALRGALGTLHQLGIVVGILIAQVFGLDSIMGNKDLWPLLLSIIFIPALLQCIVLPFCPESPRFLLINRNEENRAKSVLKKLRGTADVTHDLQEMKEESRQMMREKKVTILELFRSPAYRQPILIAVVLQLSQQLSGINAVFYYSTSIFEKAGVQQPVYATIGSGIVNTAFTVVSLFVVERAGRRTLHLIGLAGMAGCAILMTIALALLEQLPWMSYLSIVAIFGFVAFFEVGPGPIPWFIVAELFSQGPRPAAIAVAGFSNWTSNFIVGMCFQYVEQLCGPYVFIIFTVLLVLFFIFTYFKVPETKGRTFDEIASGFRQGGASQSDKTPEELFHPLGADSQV

Turning to `CC[C@H]1CN2CC[C@H]1C[C@H]2[C@H](O)c1ccnc2ccc(O)cc12`, the inhibition was 0.99% in experiment [1], 2.1% in experiment [2] and 1.04% in experiment [3].
`COC(=O)c1ccc(CC(C)NCC(O)c2cccc(C(F)(F)F)c2)cc1C` (stereo not given): the inhibition is 0.54% in experiment [1], 1.8% in experiment [2] and 0.87% in experiment [3].
On to `O=C(/C=C/c1ccc(Cl)c(Cl)c1)NC1CCC(CN2CCC(c3c[nH]c4cc(C(F)(F)F)ccc34)CC2)CC1` (stereo not given), for which the inhibition is 6.9% and 1.89% in experiment [1]; 4.9% and -0.14% in experiment [2]; 12.7% and 2.07% in experiment [3].
Turning to `CC(C)/C(=C(/F)CN1C(=O)C(NC(=O)c2cc3ccccc3[nH]2)C(=O)N(c2ccccc2)c2ccccc21)c1ccccc1` (stereo not given), the inhibition is -0.35% in experiment [1], -0.22% in experiment [2] and -1.01% in experiment [3].
With `COc1c(F)cc(CC(C)NCC(O)c2cccc(Cl)c2)cc1F` (stereo not given), the inhibition in experiment [1] is -0.28%; in experiment [2], -0.81%; in experiment [3] it was -3.56%.
On to `CN1C(=O)[C@H](NC(=O)[C@@H](Cc2ccccc2)NC(=S)Nc2ccccc2)N=C(c2ccccc2)c2ccccc21`, for which the inhibition amounted to 1.25% in experiment [1], 0.57% in experiment [2] and 1.74% in experiment [3].
Consider `CC(C)N(C)C(=O)n1cnc(S(=O)(=O)C2CC3CCC2C3)n1` (stereo not given), for which the inhibition in experiment [1] is 2.26%; in experiment [2] it was 1.45%; in experiment [3], -0.84%.
Turning to `CNCCc1c(O)ccc2ccccc12`, the inhibition in experiment [1] came out at 2.95%; in experiment [2], 3.27%; in experiment [3], 3.59%.
Regarding `Cc1cc2cc(CNCCc3ccccc3Br)ccc2nc1N`, the inhibition stood at 9.09% in experiment [1], 1.37% in experiment [2] and 5.36% in experiment [3].
For `CC[C@H]1CN2CC[C@H]1C[C@H]2[C@H](O)c1cc(-c2cccc(F)c2)nc2ccc(OC)cc12`, in that order: 8.98%, 7.25% and 5.44%.
Turning to `CNCCCCCCc1ccc(CC(C)NCC(O)c2cccc(Cl)c2)cc1` (stereo not given), the results for the inhibition in experiment [1], in experiment [2] and in experiment [3] were 6.3%, 2.29% and 0.1%, respectively.
Regarding `CC(C)C[C@H](Nc1ccc(C#N)c2ccccc12)C(=O)N[C@@H]1CCCc2ccccc21`, the inhibition is 3.96% in experiment [1], 1.88% in experiment [2] and 1.15% in experiment [3].
For the compound `N[C@@H](CCN1CCC(c2cccc(O)c2)CC1)Cc1ccc(F)c(F)c1`, the inhibition was found to be 3.74% in experiment [1], 2.04% in experiment [2] and 0.73% in experiment [3].
On to `O=C(/C=C/c1cccc2ccccc12)NC1CCC(CN2CCC(c3c[nH]c4ccccc34)CC2)CC1` (stereo not given), for which the inhibition was 1.25% and 2.48% in experiment [1]; 0.21% and 2.66% in experiment [2]; -2.33% and 1.25% in experiment [3].
For the compound `COc1ccc2nc(-c3ccc(F)cc3)cc([C@@H](O)[C@@H]3C[C@@H]4CCN3CC4C=NO)c2c1` (stereo not given in full), the inhibition in experiment [1] was found to be 4.55%; in experiment [2], 4.75%; in experiment [3] it was 3.7%.
Regarding `CC(C)CNCc1cccc(-c2cccc(CN(C(=O)Nc3ccccc3)C3CCN(Cc4ccccc4)CC3)c2)c1`, the inhibition in experiment [1] turned out to be 1.9%; in experiment [2], 1.81%; in experiment [3], 5.06%.
For `O=C(/C=C/c1ccc(Cl)cc1Cl)NC1CCC(CN2CCC(c3c[nH]c4ccccc34)CC2)CC1` (stereo not given), in that order: 10.9%, 13.1% and 9.99%.
In the case of `O=C(/C=C/c1ccccc1O)NC1CCC(CN2CCC(c3c[nH]c4ccccc34)CC2)CC1` (stereo not given), the inhibition in experiment [1] is -0.75% and -1.89%; in experiment [2] it was 0.85% and 0.08%; in experiment [3], -1.86% and -3.26%.
As for `COc1cc(CC(C)NCC(O)c2cccc(C(F)(F)F)c2)ccc1OCc1ccccc1` (stereo not given), the inhibition was determined as 4.94% in experiment [1], 4.6% in experiment [2] and 3.99% in experiment [3].
Turning to `COCCNCc1cccc(-c2cccc(CN(C(=O)Nc3ccccc3)C3CCN(Cc4ccccc4)CC3)c2)c1`, the results for the inhibition in experiment [1], in experiment [2] and in experiment [3] were 3.2%, 2.07% and 1.33%, respectively.
Taken in the same sequence, the figures for `O=C(/C=C/c1ccc(Cl)c(Cl)c1)Nc1cccc(CN2CCC(c3c[nH]c4ccccc34)CC2)c1` were 8.01%, 6.99% and 5.33%.
For `CC1(CCCCN2CC=C(c3c[nH]c4ccccc34)CC2)C(=O)Nc2ccccc21` (stereo not given), in that order: 0.6%, -0.08% and 2.1%.
For `Cc1ccc(CC(C)NCC(O)c2cccc(Cl)c2)cc1F` (stereo not given), in that order: 9.84%, 9.76% and 9.69%.
For the compound `CCOC(=O)c1ccc(CC(C)NCC(O)c2cccc(C(F)(F)F)c2)cc1` (stereo not given), the figures for the inhibition in experiment [1], in experiment [2] and in experiment [3] were -2.26%, -1.71% and -0.87%, respectively.
With `COc1cc(NC(=O)c2nn(CCCN3CCC4(CC3)C(=O)NCN4c3ccccc3)cc2-c2ccc(Cl)c(Cl)c2)cc(OC)c1OC`, the values for the inhibition in experiment [1], in experiment [2] and in experiment [3] were -0.06%, 8.62% and 0.13%, respectively.
As to `OC(CNCc1ccccc1OC(F)F)c1cccc(C(F)(F)F)c1` (stereo not given), the inhibition in experiment [1] stood at 1.52%; in experiment [2], 1.17%; in experiment [3] it was 1.62%.
On to `CCOC(=O)c1c(CN2CCN(C)CC2)n(Cc2ccccc2)c2cc(Br)c(O)cc12`, for which the inhibition was determined as 17.4% in experiment [1], 16.7% in experiment [2] and 12.7% in experiment [3].
Taken in the same sequence, the figures for `CN(C)c1cccc(NC(=O)N[C@H]2N=C(c3ccccc3)c3ccccc3N(CC(=O)N3CCCC3)C2=O)c1` were 2.85%, 2.62% and 2.53%.
As for `O=C(NCCC1CCN(CCc2c[nH]c3ccccc23)CC1)Nc1ccc(Cl)c(Cl)c1`, the figures for the inhibition in experiment [1], in experiment [2] and in experiment [3] were 3.67%, 2.49% and 3%, respectively.
Regarding `CCCCCCCc1cc(O)c2c(c1)OC(C)(C)c1ccncc1-2`, the inhibition in experiment [1] amounted to 1.49%; in experiment [2] it was 2.54%; in experiment [3] it was 1.72%.
`COc1ccccc1CNCC(O)c1cc(C(F)(F)F)ccc1C(F)(F)F` (stereo not given): the figures for the inhibition in experiment [1], in experiment [2] and in experiment [3] were 0.84%, 0.58% and 1.6%, respectively.
For `CC[C@H]1CN2CC[C@@H]1C[C@H]2[C@H](O)c1cc(N2CCC(CO)CC2)nc2ccc(OC)cc12`, in that order: 1.5%, 1.17% and 2.66%.
Turning to `CC[C@H]1CN2CCc3cc(OC)c(OC)cc3[C@@H]2C[C@@H]1C[C@H]1NCCc2c1cc(OC)c(OC)c2Br`, the inhibition in experiment [1] is 88%; in experiment [2] it was 86.6%; in experiment [3], 84.7%.
For the compound `Cc1cc(O)cc2c(C3CCN(CC4CCN(C(=O)/C=C/c5ccc(Cl)c(Cl)c5)CC4)CC3)c[nH]c12`, the inhibition was 0.1% in experiment [1], -0.37% in experiment [2] and 0.13% in experiment [3].
For the compound `O=C(c1cc(C(F)(F)F)cc(C(F)(F)F)c1)N1CCC(CCN2CCC3(CC2)C(=O)NCN3c2ccccc2)CC1Cc1ccc(Cl)c(Cl)c1` (stereo not given), the inhibition turned out to be 6.32% in experiment [1], 10.7% in experiment [2] and 6.06% in experiment [3].
For `Cc1cc(C)c(CC(C)NCC(O)c2cccc(C(F)(F)F)c2)c(C)c1` (stereo not given), the inhibition in experiment [1] was 2.03%; in experiment [2], -0.06%; in experiment [3], -1.18%.
With `Cc1ccccc1C1=CCN(CCCN2c3ccccc3Sc3ccc(Cl)cc32)CC1`, the inhibition in experiment [1] worked out at 6.62%; in experiment [2], 5.58%; in experiment [3] it was 1.49%.
As for `C=C[C@H]1CN2CC[C@H]1C[C@H]2[C@H](O)c1cc(-c2ccc(Cl)cc2)nc2ccc(OC)cc12`, the inhibition is 1.16% in experiment [1], 1.72% in experiment [2] and 1.31% in experiment [3].
Consider `O=C(/C=C/c1ccccc1Cl)NC1CCC(CN2CCC(c3c[nH]c4ccccc34)CC2)CC1` (stereo not given), for which the inhibition in experiment [1] was 2.44% and 5.03%; in experiment [2] it was 0.61% and 3.12%; in experiment [3], -3.81% and 6.89%.
As to `COc1cccc(CCNC(C)Cc2ccc(OCCCCOc3ccccc3)cc2)c1` (stereo not given), the inhibition in experiment [1] stood at 95%; in experiment [2], 96.3%; in experiment [3], 101%.
Consider `CN1CC=C(c2c[nH]c3ccc(OC(=O)c4ccccc4)cc23)C1`, for which the inhibition turned out to be 0.69% in experiment [1], 0.43% in experiment [2] and 1% in experiment [3].
As for `CCc1nc(N)nc(N)c1-c1cccc(Cl)c1`, the inhibition in experiment [1] was found to be 2.71%; in experiment [2], 2.32%; in experiment [3] it was 3.02%.
For `Cc1[nH]c2c(C)cc(NS(C)(=O)=O)cc2c1C1CCN(CC2CCN(C(=O)/C=C/c3ccc(Cl)c(Cl)c3)CC2)CC1`, in that order: 1.48%, 3.63% and 4.65%.
Taken in the same sequence, the figures for `Cc1cc(N(C)C2CCN(C)CC2)nc(Nc2ccc(Br)cc2)n1` were 3.64%, 6.94% and 1.93%.
On to `CCN(Cc1ccccc1)CC(O)c1ccc(Cl)c(Cl)c1` (stereo not given), for which the inhibition in experiment [1] was 0.91%; in experiment [2], 0.62%; in experiment [3], 1.21%.
As for `O=C(Nc1ccccc1Cl)NC1CCC(CN2CCC(c3c[nH]c4ccccc34)CC2)CC1` (stereo not given), the inhibition in experiment [1] is 4.02% and 5.1%; in experiment [2], 3.83% and 5.22%; in experiment [3] it was -1.83% and 3.04%.
As to `O=C(/C=C/c1ccc(Cl)c(Cl)c1)N1CCC(CN2C3CCC2CC(c2c[nH]c4ccccc24)C3)CC1` (stereo not given), the inhibition in experiment [1] stood at 2.43%; in experiment [2], 1.51%; in experiment [3], 0.89%.
`CCC1CN2CCc3cc(OC)c(OC)cc3C2CC1CC1NCCc2cc(OC)c(OC)cc21` (stereo not given): the inhibition stood at 96.6% in experiment [1], 96% in experiment [2] and 93.1% in experiment [3].
Consider `CC(=O)N(Cc1cccc(-c2cccc(CNCCc3ccccc3)c2)c1)C1CCN(Cc2ccccc2)CC1`, for which the inhibition is -0.27% in experiment [1], 1.94% in experiment [2] and 4.41% in experiment [3].
With `C#CCOc1ccc(CC(C)NCC(O)c2cccc(C(F)(F)F)c2)cc1` (stereo not given), the inhibition was 0.24% in experiment [1], 0.36% in experiment [2] and 0.98% in experiment [3].
For `COc1cc(C=CC(=O)N2CCC(CN3CCC(c4c[nH]c5ccccc45)CC3)CC2)cc(OC)c1`, in that order: 2.61%, 0.72% and -2.69%.
For `COc1ccc(-c2ccccc2)cc1NC(=S)NC1CCC(CN2CCC(c3c[nH]c4ccccc34)CC2)CC1` (stereo not given), the inhibition is 3.8% and 4.09% in experiment [1]; 2.57% and 3.78% in experiment [2]; 0.72% and 3.03% in experiment [3].
On to `Cc1ccc(-n2nc(C)c3c2NC(=O)CSC3c2ccsc2)cc1` (stereo not given), for which the inhibition turned out to be 9.48% in experiment [1], 13.5% in experiment [2] and 11% in experiment [3].
For the compound `c1ccc2c(NCCCCCCCCCNc3c4ccccc4nc4ccccc34)c3ccccc3nc2c1`, the inhibition in experiment [1] came out at 3.03%; in experiment [2], 6.11%; in experiment [3], 2.42%.
Taken in the same sequence, the figures for `O=C(NC1CCC(CN2CCC(c3c[nH]c4ccccc34)CC2)CC1)c1cc(-c2cccc(Cl)c2)n(-c2ccc(Cl)cc2Cl)n1` (stereo not given) were 1.34%, -0.46% and 0.47%.

The record behind these values is ChEMBL document CHEMBL3433997, “St. Jude Leishmania screening dataset” (2016).
